# Calls of active or inactive are those of the source.
# Columns and labels:
# [1] = small molecules captured by biotinylated probe aFSTL3 – biochemical, small-molecule microarray, fluorescence 635/667, stem cell growth factor project, primary screen (AID 1064); details: higher = more signal;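 also: measures binding of the biotinylated anti-FSTL3 antibody to printed compounds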
# [2] = binders from COS7 lysate, DM2A8 probe, primary screen, torsin A project, cell lysate, small-molecule microarray, fluorescence 635/667 (AID 1065); details: higher = more signal, COS7 lysate expressing mutant human TOR1A
# [3] = small molecules captured by biotinylated probe aFGF2 – biochemical, small-molecule microarray, fluorescence 635/667, stem cell growth factor project, primary screen (AID 1067); details: higher = more signal;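 also: measures binding of biotinylated aFGF2 protein to printed compounds on slides; z-score merges feature fluorescence and signal-to-noise across triplicate slides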
# [4] = small molecules captured by biotinylated probe aFGF10 – biochemical, small-molecule microarray, fluorescence 635/667, stem cell growth factor project, primary screen (AID 1071); details: higher = more signal;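 also: score merges 667 nm spot intensity and signal to noise from triplicate slides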
# [5] = molecular target: Neurogenic locus notch homolog protein 2 (Homo sapiens) (UniProt Q04721); experiment: small molecules binding Notch2 protein – biochemical, small-molecule microarray, 635 nm fluorescence, stem cell growth factors, primary screen (AID 1073); details: higher = more signal
# [6] = molecular target: Pro-neuregulin-1, membrane-bound isoform (Homo sapiens) (UniProt Q02297); experiment: small molecules binding neuregulin-1 protein – biochemical, small-molecule microarray, fluorescence 635/667, psychiatric disease protein project, primary screen (AID 1075); details: NRG1 binding, 635 nm fluorescence, higher = more signal;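 also: score combines 667 nm spot fluorescence with signal to noise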
# [7] = system: Neuregulin-1 EGF-like domain; experiment: small molecules binding NRG1 EGF domain – biochemical, small-molecule microarray, 635 nm fluorescence, primary screen (AID 1081); details: higher = more signal;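 also: binding of the protein to compounds printed on small-molecule microarray slides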
# [8] = FRG1 expression reporter modulators in myotubes – cell-based, C2C12 myotubes, firefly/Renilla luciferase, luminescence, FRG1 inhibition for FSHD, primary screen (AID 1084); details: FRG1 promoter luciferase, higher = more signal, called active from +8 up or from −8 down
# [9] = small molecules captured by biotinylated probe aFST – biochemical, small-molecule microarray, fluorescence 635/667, stem cell growth factor project, primary screen (AID 1086); details: higher = more signal;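 also: score merges 667 nm fluorescence with signal-to-noise of each printed compound spot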
# [10] = binders of probe aHhip on microarray, primary screen, stem cell growth factor project, biochemical, small-molecule microarray, fluorescence 635/667 (AID 1087); details: higher = more signal;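 also: score merges spot fluorescence at 667nm with spot signal to noise ratio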
# [11] = system: PRMT1 (protein arginine N-methyltransferase 1); experiment: small molecules binding arginine methyltransferase PRMT1 – biochemical, small-molecule microarray, 635 nm fluorescence, primary screen (AID 1088); details: higher = more signal;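 also: binding of Prmt1 protein to compounds spotted on small-molecule microarray slides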
# [12] = growth effects on S. cerevisiae YJM789 – YJM789 clinical isolate, OD600, 24 h, basal, primary screen (AID 1089); details: higher = more signal, called active from +8 up or from −8 down;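 also: growth of clinical yeast isolate S. cerevisiae YJM 789 seeded 1000 cells per well; test concentration not given here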
# [13] = S. pombe growth modifiers, basal conditions – strain 972, OD600, 24 h, no modulator, primary screen (AID 1090);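 also: basal condition with compound alone and no growth modifier present; test concentration not given here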; details: S. pombe 972 growth, higher = more signal, called active from +8 up or from −8 down
# [14] = budding yeast growth modifiers under rapamycin – strain BY4716, OD600, 96 h, primary screen (AID 1091); also: test concentration not given here; details: S. cerevisiae BY4716 + rapamycin, higher = more signal, called active from +8 up or from −8 down
# [15] = molecular target: Torsin-1A-interacting protein 2 (Homo sapiens) (UniProt Q8NFQ8); experiment: small molecules binding lysate-expressed LULL1 – cell lysate, human LULL1 lysate, 635/667 nm fluorescence, primary screen (AID 1092); details: small-molecule microarray, hLULL1 lysate binding, 635 nm fluorescence; higher = more signal;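 also: probe is lysate of COS7 cells overexpressing human LULL1; score merges per-feature 667 nm fluorescence with signal-to-noise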
# [16] = optical density change of DRC41 E. coli – strain DRC41, OD650, 24 h, E. coli filamentation project, primary screen (AID 1093);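 also: MC1000 strain lacking acrAB efflux and sulA so SOS filamentation is blocked; test concentration not given here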; details: E. coli DRC41 growth, higher = more signal, called active from +8 up or from −8 down
# [17] = probe aLefty2 binding to arrayed compounds – biochemical, biotinylated probe, 635/667 nm fluorescence, primary screen (AID 1094); details: small-molecule microarray, higher = more signal;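 also: score merges spot fluorescence near 667 nm with spot signal-to-noise ratio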
# [18] = system: Noggin (protein binding on small-molecule microarray); experiment: small molecules binding Noggin protein – biochemical, 635/667 nm fluorescence, primary screen (AID 1095); details: 635 nm fluorescence, higher = more signal;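 also: score merges 667 nm feature fluorescence with signal to noise over triplicate slides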
# [19] = molecular target: Neurogenic locus notch homolog protein 3 (Homo sapiens) (UniProt Q9UM47); experiment: small molecules binding NOTCH3 protein – biochemical, 635/667 nm fluorescence, primary screen (AID 1096); details: small-molecule microarray, 635 nm fluorescence, higher = more signal
# [20] = probe aEGFR binding to arrayed compounds – biochemical, biotinylated probe, 635/667 nm fluorescence, primary screen (AID 1097); details: small-molecule microarray, higher = more signal;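 also: probe is a biotinylated anti-EGFR antibody binding compounds printed on slides; score combines fluorescence near 667 nm and signal to noise of each spot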
# Sequence of Neurogenic locus notch homolog protein 2 (Homo sapiens) (Q04721 whole entry, looked up, canonical isoform): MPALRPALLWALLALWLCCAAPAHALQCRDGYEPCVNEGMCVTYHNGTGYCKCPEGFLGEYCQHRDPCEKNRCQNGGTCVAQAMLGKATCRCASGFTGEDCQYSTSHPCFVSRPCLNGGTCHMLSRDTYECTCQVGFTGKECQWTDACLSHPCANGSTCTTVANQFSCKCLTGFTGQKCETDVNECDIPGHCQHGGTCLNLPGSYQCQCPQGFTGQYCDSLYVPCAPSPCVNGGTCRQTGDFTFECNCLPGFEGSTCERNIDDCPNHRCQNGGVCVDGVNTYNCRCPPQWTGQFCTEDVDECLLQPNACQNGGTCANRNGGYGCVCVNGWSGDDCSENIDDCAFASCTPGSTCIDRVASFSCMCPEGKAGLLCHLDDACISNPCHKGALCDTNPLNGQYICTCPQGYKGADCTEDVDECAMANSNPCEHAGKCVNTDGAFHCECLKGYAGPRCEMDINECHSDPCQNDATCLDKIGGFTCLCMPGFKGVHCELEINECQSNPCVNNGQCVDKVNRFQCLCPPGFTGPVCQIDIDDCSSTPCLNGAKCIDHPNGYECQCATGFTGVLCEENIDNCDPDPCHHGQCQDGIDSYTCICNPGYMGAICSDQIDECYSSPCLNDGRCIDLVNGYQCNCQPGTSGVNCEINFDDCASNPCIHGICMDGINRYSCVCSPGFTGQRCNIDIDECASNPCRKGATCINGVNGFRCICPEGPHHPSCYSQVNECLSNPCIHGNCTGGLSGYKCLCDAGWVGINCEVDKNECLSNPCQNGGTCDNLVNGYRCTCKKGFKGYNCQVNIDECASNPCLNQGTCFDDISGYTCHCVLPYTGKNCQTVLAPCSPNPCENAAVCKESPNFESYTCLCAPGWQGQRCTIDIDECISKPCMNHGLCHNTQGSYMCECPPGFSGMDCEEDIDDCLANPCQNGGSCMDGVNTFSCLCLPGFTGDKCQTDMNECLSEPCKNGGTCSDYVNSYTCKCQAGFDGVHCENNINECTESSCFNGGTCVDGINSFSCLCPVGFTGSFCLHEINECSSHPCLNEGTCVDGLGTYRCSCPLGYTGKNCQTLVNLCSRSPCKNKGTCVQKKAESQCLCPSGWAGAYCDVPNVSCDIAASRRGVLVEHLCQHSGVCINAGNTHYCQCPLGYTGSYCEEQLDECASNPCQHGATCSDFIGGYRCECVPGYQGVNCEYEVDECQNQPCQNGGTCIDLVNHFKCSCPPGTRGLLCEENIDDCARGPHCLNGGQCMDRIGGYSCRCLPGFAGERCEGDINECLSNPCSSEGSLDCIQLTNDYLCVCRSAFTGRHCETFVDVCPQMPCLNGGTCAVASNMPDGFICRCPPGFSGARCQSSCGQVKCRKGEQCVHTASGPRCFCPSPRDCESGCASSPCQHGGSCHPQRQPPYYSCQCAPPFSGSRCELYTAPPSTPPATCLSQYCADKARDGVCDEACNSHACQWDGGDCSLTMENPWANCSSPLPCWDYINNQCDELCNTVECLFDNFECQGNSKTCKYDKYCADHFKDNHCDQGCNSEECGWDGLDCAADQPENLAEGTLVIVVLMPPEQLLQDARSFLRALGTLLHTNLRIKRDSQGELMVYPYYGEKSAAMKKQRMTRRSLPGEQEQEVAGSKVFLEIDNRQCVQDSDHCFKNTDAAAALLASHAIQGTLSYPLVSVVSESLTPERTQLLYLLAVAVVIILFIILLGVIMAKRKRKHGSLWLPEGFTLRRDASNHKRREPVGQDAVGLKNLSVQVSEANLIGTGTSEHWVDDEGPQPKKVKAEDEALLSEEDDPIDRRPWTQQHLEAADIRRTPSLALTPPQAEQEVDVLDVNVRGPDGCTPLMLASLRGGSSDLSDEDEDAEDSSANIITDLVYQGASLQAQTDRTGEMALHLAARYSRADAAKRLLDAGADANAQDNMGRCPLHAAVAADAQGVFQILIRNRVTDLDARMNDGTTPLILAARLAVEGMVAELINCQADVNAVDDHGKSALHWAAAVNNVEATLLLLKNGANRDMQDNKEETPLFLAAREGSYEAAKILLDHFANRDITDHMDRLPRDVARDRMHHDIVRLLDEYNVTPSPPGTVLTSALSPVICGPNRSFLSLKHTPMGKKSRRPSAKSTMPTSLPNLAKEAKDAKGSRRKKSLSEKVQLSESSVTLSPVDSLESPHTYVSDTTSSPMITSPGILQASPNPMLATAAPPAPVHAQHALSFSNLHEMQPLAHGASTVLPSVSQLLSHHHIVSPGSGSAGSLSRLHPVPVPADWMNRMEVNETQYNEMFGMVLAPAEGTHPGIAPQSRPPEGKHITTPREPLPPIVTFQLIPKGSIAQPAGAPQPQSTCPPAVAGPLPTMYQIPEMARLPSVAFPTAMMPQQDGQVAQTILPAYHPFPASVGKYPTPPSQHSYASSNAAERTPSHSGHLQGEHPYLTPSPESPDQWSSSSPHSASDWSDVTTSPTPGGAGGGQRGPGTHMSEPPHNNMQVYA
# Sequence of Pro-neuregulin-1, membrane-bound isoform (Homo sapiens) (Q02297 whole entry, looked up, the tested form may be a part, canonical isoform): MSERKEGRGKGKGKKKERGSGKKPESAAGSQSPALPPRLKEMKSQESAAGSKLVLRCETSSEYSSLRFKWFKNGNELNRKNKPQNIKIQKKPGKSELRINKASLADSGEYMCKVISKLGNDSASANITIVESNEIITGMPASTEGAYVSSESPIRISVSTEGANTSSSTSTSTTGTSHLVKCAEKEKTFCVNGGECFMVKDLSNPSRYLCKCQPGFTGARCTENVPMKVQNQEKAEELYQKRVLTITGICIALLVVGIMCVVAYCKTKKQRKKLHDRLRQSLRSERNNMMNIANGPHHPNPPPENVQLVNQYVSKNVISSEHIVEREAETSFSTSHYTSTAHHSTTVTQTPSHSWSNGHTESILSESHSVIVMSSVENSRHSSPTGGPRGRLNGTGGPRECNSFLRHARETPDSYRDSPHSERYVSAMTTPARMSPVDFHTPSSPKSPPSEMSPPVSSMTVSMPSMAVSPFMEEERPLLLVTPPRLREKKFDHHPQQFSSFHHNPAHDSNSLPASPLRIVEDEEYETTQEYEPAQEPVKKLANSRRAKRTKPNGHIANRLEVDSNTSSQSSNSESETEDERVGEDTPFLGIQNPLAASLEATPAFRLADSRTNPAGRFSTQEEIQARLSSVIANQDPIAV
# Sequence of Torsin-1A-interacting protein 2 (Homo sapiens) (Q8NFQ8 whole entry, looked up): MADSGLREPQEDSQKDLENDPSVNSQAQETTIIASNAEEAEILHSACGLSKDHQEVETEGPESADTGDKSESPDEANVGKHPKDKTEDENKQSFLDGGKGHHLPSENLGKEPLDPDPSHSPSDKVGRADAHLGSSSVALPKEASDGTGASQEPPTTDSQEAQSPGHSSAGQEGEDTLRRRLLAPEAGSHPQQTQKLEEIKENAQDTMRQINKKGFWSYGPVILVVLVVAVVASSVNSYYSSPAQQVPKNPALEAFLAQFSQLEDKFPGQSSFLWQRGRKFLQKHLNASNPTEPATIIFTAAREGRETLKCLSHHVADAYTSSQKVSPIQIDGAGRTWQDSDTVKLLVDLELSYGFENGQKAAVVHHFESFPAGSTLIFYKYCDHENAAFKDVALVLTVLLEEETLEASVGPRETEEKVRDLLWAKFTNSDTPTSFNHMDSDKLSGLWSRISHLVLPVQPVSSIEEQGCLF
Structure (SMILES),composite z-score [1],composite z-score [2],composite z-score [3],composite z-score [4],composite z-score [5],composite z-score [6],composite z-score [7],z-score [8],composite z-score [9],composite z-score [10],composite z-score [11],z-score [12],z-score [13],z-score [14],composite z-score [15],z-score [16],composite z-score [17],composite z-score [18],composite z-score [19],composite z-score [20]
C=CCNC(=O)[C@H]1[C@@H]2C(=O)O[C@@H](c3ccccc3)[C@@H](c3ccccc3)N2[C@@H](c2ccc(O)cc2)[C@]12C(=O)N(C(=O)OCCOC)c1ccccc12,-0.548,0.267,0.0407,1.16,1.05,1.33,1.29,-1.96 (inactive),0.303,-0.541,1.42,0.734 (inactive),-0.66 (inactive),2.39 (inactive),2.84,0.507 (inactive),-0.0095,0.537,1,0.0798
CO[C@H]1O[C@H](CO)[C@@H](OC(=O)Nc2ccc3c(c2)OCO3)[C@H](OC(=O)c2cc3ccccc3[nH]2)[C@H]1OC(=O)c1cc2ccccc2[nH]1,-0.0446,-0.152,-0.0047,0.236,-0.904,0.386,0.514,1.13 (inactive),-0.598,0.0623,0.391,-2.1 (inactive),-0.908 (inactive),0.489 (inactive),-0.33,0.382 (inactive),0.0204,0.111,0.123,-0.0828
CN1C(=O)C2C=CC(C(O)c3ccc(F)cc3)N(Nc3ccccc3)C2C1=O (stereo not given),-0.12,-0.286,-0.0222,0.208,1.24,1.35,1.34,-0.604 (inactive),0.862,-0.215,0.225,0.397 (inactive),1.08 (inactive),1.97 (inactive),3.69,-1.2 (inactive),0.085,0.447,1.02,0.0034
CCCNC(=O)[C@@H]1c2ccccc2C(=O)N(C(C)C)[C@H]1c1ccc(CO)cc1,0.277,-0.638,-0.112,-0.303,-0.664,1.23,1.2,-0.273 (inactive),0.103,-0.271,0.541,0.853 (inactive),0.668 (inactive),-0.148 (inactive),0.618,0.924 (inactive),-0.0458,-0.231,-0.421,-0.196
COC(=O)c1c(CC[C@@H](CO)NC(=O)N[C@H](Cn2cc(C3(O)CCCCC3)nn2)C(C)C)oc(C(C)=O)c1C(=O)OC,-0.413,0.945,-0.003,0.815,0.759,0.759,1.07,0.324 (inactive),0.253,-0.0237,1.57,-0.325 (inactive),-2.39 (inactive),0.0762 (inactive),1.12,1.66 (inactive),-0.0437,1.86,1.08,0.0274
CC(C)(C)OC(=O)CC[C@]1(C(=O)NCc2ccccc2)N=C(c2ccc(OCCCO)cc2)O[C@H]1c1ccccc1CN=[N+]=[N-],-0.0386,0.357,0.119,0.618,1.55,1.22,1.31,-2.07 (inactive),1.48,-0.0296,1.54,0.133 (inactive),0.0256 (inactive),0.176 (inactive),3.46,0.868 (inactive),0.214,1.2,1.05,0.134
CC(C)(C)N1CC=CC23O[C@@H]4C=CCOC(=O)[C@@H]4[C@H]2C(=O)N(CCCCCCO)[C@@H]3C1=O (stereo not given in full),0.0157,-0.511,-0.178,-0.447,-0.947,-0.574,1.36,0.212 (inactive),-0.867,-0.284,-0.911,-1.54 (inactive),-1.27 (inactive),-0.369 (inactive),1.39,-0.351 (inactive),-0.101,-1.27,-0.729,-0.163
NC(=O)NCC#Cc1ccc2c(c1)[C@]1(C(=O)N2)[C@H](C(=O)NC[C@H](O)c2ccccc2)[C@H]2C(=O)O[C@H](c3ccccc3)[C@H](c3ccccc3)N2[C@@H]1c1ccc(OCCO)cc1,0.565,0.699,-0.031,0.852,0.103,0.897,0.537,1.71 (inactive),0.0377,-0.131,0.889,2.75 (inactive),0.682 (inactive),3.73 (inactive),1.21,1.63 (inactive),0.156,-0.0728,0.0556,-0.0078
O=C1O[C@@H](c2ccccc2)[C@@H](c2ccccc2)N2[C@@H](c3ccc(OCCO)cc3)[C@]3(C(=O)Nc4ccccc43)[C@@H](C(=O)O)[C@H]12,0.161,0.144,-0.0336,1.02,0.381,1.5,1.45,-0.0089 (inactive),0.0284,-0.407,0.194,0.264 (inactive),-0.272 (inactive),-0.219 (inactive),3.09,0.852 (inactive),0.176,-0.179,-0.239,0.247
C=CCOC(=O)[C@H]1[C@@H]2C(=O)O[C@@H](c3ccccc3)[C@@H](c3ccccc3)N2[C@@H](c2ccc(OCCOC(=O)[C@@H]3C[C@@H]4C(=O)N[C@@H](CCCCNC(C)=O)C(=O)N4[C@@H]3c3ccc(O)cc3)cc2)[C@]12C(=O)Nc1ccc(I)cc12,-0.0041,0.689,-0.0466,0.892,1.43,1.23,1.37,-0.553 (inactive),0.257,-0.323,1.52,1.29 (inactive),0.145 (inactive),4.21 (inactive),1.88,-0.289 (inactive),0.0594,1.19,0.981,0.117

# — PubChem BioAssay
